A selection: hits, their analogues and other compounds. The true share with any hit is near 11%.
AMA1-RON2 inh: AMA1-RON2 (P. falciparum) interaction inhibition | AlphaScreen AMA1-biotinylated RON2 peptide binding | Potency, µM (series often up to 58.2 µM), for the others: at the top dose activity change, negative = inhibition, hits mostly inhibitors | 360,000 tested, 0.2% active | AID 720542;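 further: 0% = vehicle wells and -100% = peptide control; nearly all actives have a fitted effect of over 45% in size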
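AMA1 (3D7) with his tag at 25 nM final met compounds first, then biotinylated RON2 peptide at 25 nM; detection used donor plus acceptor beads, 10 µg/mL apiece, read by AlphaScreen after 30 min at room temperature.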
Pf growth 48h: inhibits P. falciparum growth in the first generation, 48 h | P. falciparum luciferase growth in erythrocytes, 48 h | Potency, µM (highest dose often 28.7 µM), without a hit: at the highest dose activity change, negative = inhibition, usual class: inhibitors | 310,000 tested, 5.9% active | AID 504832
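Compounds are pin-transferred into medium, infected erythrocytes (2% hematocrit, 0.1% parasitemia final) are added, and plates sit one parasite generation at 37 C in 5% CO2. Detection reagent is then added and luminescence measured.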
AmpC no deterg: inhibitors of E. coli AmpC beta-lactamase without detergent; AmpC nitrocefin hydrolysis, absorbance 480 nm, 0.0001% Triton; Potency, µM (series often up to 57.1 µM), for the others: at the highest dose activity change, negative = inhibition, hits mostly inhibitors; P00811; 330,000 tested, 0.52% active;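 further: plate controls were no compound for no effect and no enzyme for full effect; nearly all actives have a fitted effect of over 20% in size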
Target sequence (P00811 whole entry, looked up): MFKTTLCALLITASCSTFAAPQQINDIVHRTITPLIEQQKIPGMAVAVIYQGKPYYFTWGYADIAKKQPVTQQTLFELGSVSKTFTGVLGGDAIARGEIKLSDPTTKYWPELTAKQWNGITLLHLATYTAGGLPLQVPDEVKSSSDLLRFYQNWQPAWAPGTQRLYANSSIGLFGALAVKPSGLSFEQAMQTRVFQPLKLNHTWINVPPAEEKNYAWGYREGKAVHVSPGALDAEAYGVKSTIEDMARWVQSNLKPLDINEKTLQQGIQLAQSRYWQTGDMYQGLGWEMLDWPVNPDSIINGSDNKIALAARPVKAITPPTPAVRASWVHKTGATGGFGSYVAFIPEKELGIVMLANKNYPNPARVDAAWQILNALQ
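20 mM phosphate pH 7.0 + 0.01% (detergent screen) or 0.0001% Triton X-100; 5.3 nM AmpC reagent; cpd preinc 15 min RT; nitrocefin (800 uM stock) to start; A480 q20 s × 4 min; Activity was normalised to no-enzyme and no-compound control wells.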
AmpC detergent: blocks E. coli AmpC beta-lactamase in detergent assay; Potency, µM (series often up to 114 µM), without a hit: at the highest dose activity change, negative = inhibition, hits mostly inhibitors; AmpC hydrolysis of nitrocefin, absorbance 480 nm, 0.01% Triton; AID 485294; P00811; 370,000 tested, 0.041% active;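 further: 0% = no-compound wells and -100% = no-enzyme wells; nearly all actives have a fitted effect of over 25% in size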
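AmpC (5.3 nM in the dispensed reagent) in 20 mM phosphate pH 7.0 with 0.01% (detergent screen) or 0.0001% Triton X-100 was preincubated with compounds for 15 min at room temperature. Nitrocefin was then added from an 800 uM solution, and hydrolysis was followed at 480 nm.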
HCV inh: blocks hepatitis C virus; AID 651820; Huh7.5.1 HCVcc-Cre infection, luciferase reporter, 44 h; 340,000 tested, 3.4% active; Potency, µM (highest dose often 41.8 µM), for the others: at the highest dose activity change, negative = inhibition, most hits filed as inhibitors
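Whole-lifecycle infectious HCVcc-Cre system; cells 1,000/well, compound then virus (~0.5 moi) added 4 h after plating, 44 h culture. Luciferase read 15 sec following 15 min substrate incubation, room temp.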
Pf growth 96h: P. falciparum growth inhibition at 96 hours | Potency, µM (series often up to 28.7 µM), without a hit: at the top dose activity change, negative = inhibition, hits mostly inhibitors | AID 504834 | P. falciparum luciferase reporter growth, 96 h | 320,000 tested, 6.9% active
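Two parasite generations (96 h, 37 C, 5% CO2) of compound exposure in infected erythrocytes (0.05% parasitemia, 2% hematocrit). Luciferase-reporter P. falciparum; decreased luminescence indicates inhibited growth, aimed at apicoplast-acting delayed death.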
The depositor's hits bear a star. The call rests on the fitted dose curve; in most records, active means well fitted curve in the direction sought with a large enough effect; inconclusive means small, poorly fitted or top-dose-only effect, or another doubt; inactive means no such curve, though single readings can be large; an effect the other way counts as inactive or inconclusive. Unless noted, on the % scale 0 is the no-effect control and ±100 the full control effect; potency means the concentration at half of the fitted maximal effect.

How did Clc1cccc(N2CCN(c3nc4ccccc4n4nnnc34)CC2)c1 do in these assays?
AmpC detergent: 17.2%

How did Cc1ccccc1-c1nn2c(=O)cc(CN3CCN(C(=O)c4ccccc4Br)CC3)nc2s1 do in these assays?
AmpC detergent: 15.5%

Results for Cc1cc(C)c2c(c1)-c1c(ssc1=S)C(C)(C)N2C(=O)CSc1nncn1C ?
AMA1-RON2 inh: -20.2%; Pf growth 48h: 4.65µM*; AmpC no deterg: 181.9%; AmpC detergent: 4.0%; HCV inh: 12.6µM*; Pf growth 96h: inconclusive

Results for C=CCn1c(SCC(=O)c2cc(C)n(C(C)COC)c2C)nc2sc(C)c(C)c2c1=O (stereo not drawn) ?
AMA1-RON2 inh: -13.3%; Pf growth 48h: -24.6%; AmpC no deterg: 79.3%; AmpC detergent: 1.1%; HCV inh: 10µM*; Pf growth 96h: 42.3%

Results for COc1ccc(C(=O)C2CCCN(Cc3cn(C)nc3-c3ccccc3)C2)cc1F (stereo not drawn) ?
AMA1-RON2 inh: -18.1%; Pf growth 48h: inconclusive; AmpC no deterg: 134.7%; AmpC detergent: 1.4%; HCV inh: -25.4%; Pf growth 96h: 9.28µM*

Results for Cc1ncc(C[n+]2csc(CCOC(=O)CC34CC5CC(CC(C5)C3)C4)c2C)c(N)n1 ?
AMA1-RON2 inh: -1.7%; Pf growth 48h: inconclusive; AmpC no deterg: 9.1%; AmpC detergent: inconclusive; HCV inh: inconclusive; Pf growth 96h: 50.0%

Results for CCCCn1c(=N)n(CCOc2ccccc2OC)c2ccccc21 ?
AmpC detergent: 19.0%

How did COc1ccc([N+](=O)[O-])cc1-c1[nH]c(-c2ccc(C(=O)O)cc2)nc1-c1ccccc1 do in these assays?
AMA1-RON2 inh: -6.1%; Pf growth 48h: 8.28µM*; AmpC no deterg: -48.1%; AmpC detergent: inconclusive; HCV inh: 8.8%; Pf growth 96h: inconclusive

Results for CNC(=S)N/N=C/C1=CCC2CC1C2(C)C (stereo not drawn) ?
AMA1-RON2 inh: 59.4%; Pf growth 48h: 5.86µM*; AmpC no deterg: -30.6%; AmpC detergent: -14.8%; HCV inh: 18.3%; Pf growth 96h: 4.15µM*

How did CCOc1ccc(NS(=O)(=O)c2ccc(-c3cc(C)no3)s2)cc1 do in these assays?
AmpC detergent: 0.4%

How did CNC(=S)N1N=C(c2ccc(C)cc2)CC1c1cc(OC)ccc1OC (stereo not drawn) do in these assays?
AMA1-RON2 inh: inconclusive; Pf growth 48h: inconclusive; AmpC no deterg: 29.6%; AmpC detergent: 3.4%; HCV inh: inconclusive; Pf growth 96h: -29.3%

Results for Cc1csc(C)[n+]1CC(=O)c1ccccc1 ?
AMA1-RON2 inh: -8.7%; Pf growth 48h: inconclusive; AmpC no deterg: -10.8%; AmpC detergent: -18.4%; HCV inh: 4.4%; Pf growth 96h: 6.57µM*

What do the screens show for `COc1ccc(-n2c(=O)c3c4c(sc3n(C)c2=O)CN(C(C)=O)CC4)cc1`?
AmpC detergent: 14.4%

How did CCOC(=O)C1(CCOc2ccccc2)CCN(Cc2ccccc2O)CC1 do in these assays?
AMA1-RON2 inh: 6.2%; HCV inh: inconclusive

What do the screens show for `CCCCCCCCCC[n+]1cccc(C(=O)N(CC)CC)c1`?
AMA1-RON2 inh: 13.1%; Pf growth 48h: 3.7µM*; AmpC no deterg: 23.6%; AmpC detergent: 0.3%; HCV inh: -0.3%; Pf growth 96h: 3.7µM*

What do the screens show for `COc1cccc(OC)c1C(=O)Nc1cc(Cl)ccc1N1CCOCC1`?
AMA1-RON2 inh: -19.1%; Pf growth 48h: 0.0%; AmpC no deterg: 9.6%; AmpC detergent: -0.5%; HCV inh: 12.2%; Pf growth 96h: 26.2%

How did C/C(=N\NC(N)=S)C12CC3CC(CC(C3)C1)C2 do in these assays?
AMA1-RON2 inh: 24.1%; AmpC no deterg: -33.0%; AmpC detergent: -2.4%; HCV inh: inconclusive; Pf growth 96h: 5.22µM*

How did CCc1ccccc1S(=O)(=O)Cc1ccc(C(=O)NCCc2ccc(Cl)cc2)o1 do in these assays?
AmpC detergent: 2.1%

What do the screens show for `CN(CC(=O)Nc1ccccc1C(F)(F)F)C(=O)c1ccc(-c2ccc(Cl)cc2)o1`?
AMA1-RON2 inh: 25.5%; Pf growth 48h: 2.94µM*; AmpC no deterg: 168.7%; AmpC detergent: 0.1%; HCV inh: inconclusive; Pf growth 96h: 2.62µM*

How did CCc1ccc2[nH]c(=O)c(C(c3nnnn3CC3CCCO3)N3CCCc4ccccc43)cc2c1 (stereo not drawn) do in these assays?
AMA1-RON2 inh: -14.0%; Pf growth 48h: 11.7µM*; AmpC no deterg: 26.2%; AmpC detergent: -4.1%; HCV inh: -5.9%; Pf growth 96h: inconclusive

Results for CCOc1ccc(CCNC(=O)c2ccc(F)c(S(=O)(=O)N3CCOCC3)c2)cc1OCC ?
AMA1-RON2 inh: -0.4%; Pf growth 48h: inconclusive; AmpC no deterg: -1.3%; AmpC detergent: 1.1%; HCV inh: inconclusive; Pf growth 96h: inconclusive

Results for COc1ccc(OC)c(C(=O)CN2C(=O)N(c3ccc(C)cc3)S(=O)(=O)c3ccccc32)c1 ?
AmpC detergent: 11.4%

How did CCn1c(=O)cc(OCC(=O)NCc2ccccc2OC)c2ccccc21 do in these assays?
AmpC detergent: 19.1%

How did COc1ccc(NC(=O)Cn2c(=O)oc3cc(S(=O)(=O)N4CCCCC4C)ccc32)cc1 (stereo not drawn) do in these assays?
AmpC detergent: 6.1%

What do the screens show for `COc1ccc(NC(=O)c2ccc(COc3ccccc3)o2)c(OC)c1`?
AMA1-RON2 inh: 0.0%; Pf growth 48h: -7.7%; AmpC no deterg: -20.4%; AmpC detergent: -4.3%; HCV inh: -11.1%; Pf growth 96h: 8.28µM*

Results for O=C(NCc1ccc(F)cc1)C(c1ccccc1)c1ccccc1 ?
AMA1-RON2 inh: 9.1%; Pf growth 48h: -29.0%; AmpC no deterg: -31.9%; AmpC detergent: -4.5%; HCV inh: -6.0%; Pf growth 96h: inconclusive

Results for O=C(O)c1ccc2c(c1)C(=O)N([C@]1(C(=O)O)CC1c1ccccc1)C2=O (stereo partly drawn) ?
Pf growth 48h: -18.6%; AmpC no deterg: -3.8%; AmpC detergent: -14.2%; Pf growth 96h: 19.5%

Screening results from PubChem.
